Results as given in the supplement of paper PMC3334620.
Whole data set: some 33,000 sequences, median “E-score (-0.5 to 0.5)” near -0.056, cut for the highest 2% near 0.38. The full list was thinned out, with the highest values kept by preference.

biological target: Stb4 (UniProt P50104); assay: PBM E-score (8-mer binding enrichment) (E-score (-0.5 to 0.5)); higher = stronger / more preferred TF binding; settings: protein concentration: 200 nM; construct: GST-DNA-binding domain
Method: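 Universal 'all 10-mer' protein binding microarrays (Agilent AMADID 015681) probed with GST-tagged S. cerevisiae TFs (full-length or DBD) made by in vitro transcription/translation (PURExpress), about 100-200 nM. Bound TF was detected with fluorescent anti-GST. Each ungapped 8-mer (which stands for itself and its reverse complement) is scored by the PBM enrichment score (E-score), a modified Wilcoxon-Mann-Whitney statistic from -0.5 to +0.5, computed with the Universal PBM Analysis Suite. Scale: above 0.35 generally sequence-specific binding.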

UniProt P50104, sequence (P50104 whole entry, the tested form may be a part): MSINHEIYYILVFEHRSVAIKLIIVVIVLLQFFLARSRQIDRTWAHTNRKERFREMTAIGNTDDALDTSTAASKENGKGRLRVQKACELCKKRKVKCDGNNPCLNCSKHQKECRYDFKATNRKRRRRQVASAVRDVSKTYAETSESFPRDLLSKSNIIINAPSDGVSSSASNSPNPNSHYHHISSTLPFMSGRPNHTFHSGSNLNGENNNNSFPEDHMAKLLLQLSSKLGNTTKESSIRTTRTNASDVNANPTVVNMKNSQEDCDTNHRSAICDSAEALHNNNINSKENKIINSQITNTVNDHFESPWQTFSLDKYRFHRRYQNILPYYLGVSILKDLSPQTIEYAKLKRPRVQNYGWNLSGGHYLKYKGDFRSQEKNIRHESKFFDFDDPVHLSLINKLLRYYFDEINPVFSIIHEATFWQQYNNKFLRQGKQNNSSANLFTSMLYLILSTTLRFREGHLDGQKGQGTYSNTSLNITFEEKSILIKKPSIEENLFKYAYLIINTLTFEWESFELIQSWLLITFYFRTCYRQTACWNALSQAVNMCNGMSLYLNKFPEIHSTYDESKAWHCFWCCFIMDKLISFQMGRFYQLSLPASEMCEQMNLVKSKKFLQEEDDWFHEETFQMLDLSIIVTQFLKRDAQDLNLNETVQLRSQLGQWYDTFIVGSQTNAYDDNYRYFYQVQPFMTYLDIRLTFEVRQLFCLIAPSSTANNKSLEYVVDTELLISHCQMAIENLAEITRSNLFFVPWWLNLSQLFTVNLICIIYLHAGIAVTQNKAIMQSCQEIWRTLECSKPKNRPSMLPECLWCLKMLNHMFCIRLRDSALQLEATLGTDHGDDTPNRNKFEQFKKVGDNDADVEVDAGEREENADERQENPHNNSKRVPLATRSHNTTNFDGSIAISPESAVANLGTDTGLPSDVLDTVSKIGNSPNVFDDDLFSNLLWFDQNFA

Sequence	PBM E-score
ACATTGGA	-0.177
CCCGAAGG	0.394
AAGCTAGG	0.0266
CCACGGCG	-0.0429
CCGGATTA	0.319
GCGGAAGA	0.317
GGGTCGAC	0.0843
CCGAACCG	0.447
GCCGGAAC	0.428
CAGCATCC	0.121
GCCTCGTA	-0.0917
AAACTCGG	0.419
GTCGGAGA	0.294
ACCGAGTC	0.244
CCGTTCCC	0.273
AACTCCGT	0.206
TCCCGGCA	0.298
AGGTTCCA	0.0324
ATTCGGAA	0.456
ATCCGAGC	0.478
AGAATTGA	-0.194
GCCGACCA	0.207
GGAGAGAA	0.0164
AAATCGGA	0.399
GTCCCGAC	0.376

Sequence	PBM E-score
CGTCTGCA	-0.122
ATCCGGTC	0.302
GTGGGAAC	-0.102
CCCGAGGA	0.388
AACATCGT	-0.0992
CGAGACGC	0.14
ATGTGAGA	-0.03
ACTACTTG	-0.195
CAGAACGC	-0.126
CATTCGGA	0.383
CGTGCCAG	-0.186
GCATATGC	-0.173
CACGAGAA	-0.167
CGGGAATA	0.417
ACCGGAAT	0.294
GTATCGAA	-0.0419
GCGAGGGA	-0.129
ATCGGGGA	0.243
CTCGGTAA	0.431
AAGAGGCA	-0.186
TATTCCGA	0.462
CAACATCC	0.213
ACTAGCAG	-0.298
GTACCGAA	0.358
GCACCCGA	0.434

Sequence	PBM E-score
CGGAAACC	0.347
CCGAGTTC	0.396
AATTCTTA	-0.0318
TAATCGGA	0.324
CATACCGA	0.287
GGCTCGAA	-0.0314
CGTTCTCC	-0.0997
CGCTTCCA	-0.0326
CCACGGAA	0.354
AGTCGGCC	0.168
CTTTCGAA	-0.204
AGGGCCCG	0.205
CGGAATTC	0.322
CTGAACAA	-0.0548
CAACTACG	-0.0502
ACGAAGAG	-0.117
AAGAGGTG	-0.0351
ACGCTCAT	-0.276
ATGACGGA	0.217
CGAGTAAC	0.166
GCAGCCGC	0.154
CGTAGTGA	-0.114
ACGAAAAA	-0.189
ATCGGATA	0.467
AGATTCCC	0.127

Sequence	PBM E-score
GGTCCGAA	0.416
CGCCCGAG	0.328
AGATCGGG	0.28
AGCGGAAG	0.335
CGAGCGCG	0.235
AGCGGATC	0.255
AGAGGATG	-0.0042
AGACGGAC	-0.0259
CATCGGAC	0.259
CCTAGGGC	-0.153
GCTCCCAA	-0.272
AGGTTCAT	-0.128
CTTCGGTA	0.383
CAGAGATA	-0.182
CAAAATGC	-0.121
CTTTCGTA	-0.177
GGGATACC	0.184
CTGATCCA	-0.0972
CACACATG	-0.15
ATCTATGA	-0.0937
CAACACAG	-0.278
ACGAAGGC	-0.0627
GGCTATAA	0.104
GCCGAGTA	0.374
CCGATACG	0.307

Sequence	PBM E-score
AAAGGAGT	0.0609
ATTCCGGA	0.405
ACCGAGGG	0.27
ACGAACAA	0.079
CCTTCCTA	-0.354
TGTCCGAA	0.35
ACAAGGCT	-0.138
CACATCCA	-0.0807
AGTCACAA	-0.173
AAGAAACG	-0.084
CTTTCCGC	0.324
ACGTCGGA	0.389
AACTTGGC	-0.109
CCGAGATC	0.435
ATTATGGG	-0.0331
GCAGCCTA	-0.153
ATTTCCGA	0.47
CCGAGAAA	0.451
ATGGGCTA	-0.084
ACTCATCT	-0.224
ATCCCGAC	0.387
AGATACAC	-0.107
CAGAGGCG	-0.0504
CTCGGACA	0.366
CGATTAAG	-0.128

Sequence	PBM E-score
AGTTCTCG	0.0181
GCGAACAA	-0.0836
CCGAACAC	0.372
TATTCGGA	0.426
ATTTCGGG	0.39
CCCCGAAA	0.34
CCTTTGTC	-0.141
GCGCCGCA	0.0423
TACCGAGA	0.431
GCCGGAGA	0.192
TATTCGAA	-0.2
AGCAGTAC	0.0047
CACACTGG	-0.18
ATCGGACC	0.308
ATTATCTC	0.0642
ACATCGGA	0.346
AACGTCGC	-0.129
ATCGGCTG	0.328
CGTGCCGC	0.0918
GATCCGGC	0.396
CCTCTGGC	0.0427
ACGGCTAA	0.264
CCGAATCG	0.405
ATACCTCC	-0.0529
AGGCGAAT	-0.189

Sequence	PBM E-score
CACTCTAA	-0.151
GACAAGTA	-0.0988
AATCGGCT	0.344
CGGCGATA	0.277
ACAGGTGG	-0.226
CCAGTAAA	-0.0636
ATGTCGGC	0.138
CCGGCCCG	0.392
ATCGGATG	0.451
AATCGGGT	0.325
ACTGTACG	-0.153
ATCCGAAA	0.48
GTGCGTCA	-0.101
GCCGAGCC	0.463
CCGAGAGC	0.388
AGGATCAC	-0.249
TCTGGACA	-0.0785
ACGACCGA	0.0769
CGTTGGAG	-0.232
ATACCCAA	-0.0395
AGGACTGA	-0.0328
CCGGATGA	0.366
